# This is part of a sample that, as a whole, favours compounds with a hit. Of some 83,000 tested, about 20% had one in any assay.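 A percent growth of 40 corresponds to 60% growth inhibition; 0 means no net growth; -100 means all cells died. Active threshold: below 10.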 Values without a mark were called inactive. Activity calls are given as the source filed them.
# Columns and labels:
# Test in all cases: NCI-60 one-dose screen, 48 h (100 = growth as untreated, 0 = no growth, -100 = all killed)
# Details in all cases: 10 µM unless noted
# NCI-H23 lung = system: NCI-H23 lung
# NCI-H226 lung = system: NCI-H226 lung
# NCI-H322M lung = system: NCI-H322M lung
# HOP-62 NSCLC = system: HOP-62 NSCLC
# HOP-92 NSCLC = system: HOP-92 NSCLC
# NCI-H522 lung = system: NCI-H522 lung
# A549/ATCC NSCLC = system: A549/ATCC NSCLC
# 786-0 renal = system: 786-0 renal
# COLO 205 colon = system: COLO 205 colon
# DU-145 prostate = system: DU-145 prostate
# K-562 leukemia = system: K-562 leukemia
# MALME-3M melanoma = system: MALME-3M melanoma
# MDA-MB-231 breast = system: MDA-MB-231 breast
# RXF 393 renal = system: RXF 393 renal
# SF-268 CNS = system: SF-268 CNS
# SF-539 CNS = system: SF-539 CNS
# UACC-257 melanoma = system: UACC-257 melanoma
# M14 melanoma = system: M14 melanoma
# NCI-H460 lung = system: NCI-H460 lung
# SF-295 CNS = system: SF-295 CNS
SMILES,growth (NCI-H23 lung),growth (NCI-H226 lung),growth (NCI-H322M lung),growth (HOP-62 NSCLC),growth (HOP-92 NSCLC),growth (NCI-H522 lung),growth (A549/ATCC NSCLC),growth (786-0 renal),growth (COLO 205 colon),growth (DU-145 prostate),growth (K-562 leukemia),growth (MALME-3M melanoma),growth (MDA-MB-231 breast),growth (RXF 393 renal),growth (SF-268 CNS),growth (SF-539 CNS),growth (UACC-257 melanoma),growth (M14 melanoma),growth (NCI-H460 lung),growth (SF-295 CNS)
NC(=O)c1cc(Cl)ccc1NC(=O)/C=C/c1ccccc1,60.3%,63.6%,45.1%,84.9%,58.7%,4.73% (active),17.8%,56.8%,-43.3% (active),-0.745% (active),11.6%,67%,39.2%,-11.1% (active),46.1%,-6.33% (active),46.2%,28.1%,–,–
COc1ccc(NC(=O)c2ccc(/C=C/C(=O)c3ncc[nH]3)cc2)cc1,64.7%,96.5%,85.4%,79.1%,104%,51.4%,–,67.1%,72.4%,34.1%,–,95.1%,91.6%,76.9%,72.4%,64.1%,97.8%,87.3%,64%,88.4%
Cn1c(=O)[nH]c(=O)c2nc(CCC(=O)NCCC(=O)O)c(=O)[nH]c21,97.5%,88.3%,100%,105%,98.2%,96.5%,103%,109%,109%,113%,104%,98.9%,110%,112%,98.2%,95.7%,101%,111%,–,102%
COc1ccc(N=Nc2nccs2)c(O)c1,79.3%,63.6%,88.4%,66.3%,52.8%,69.2%,–,18.9%,44.2%,51.3%,–,92.1%,35.8%,52.7%,26.4%,40.2%,85.3%,59.6%,40.4%,95%
CC[N+](CC)=c1sc2c(s1)C(c1ccc(Cl)cc1)Oc1ccc(Cl)cc1-2 (configuration not stated),6.45% (active),52.1%,16.8%,12.4%,-18% (active),-12.9% (active),7.61% (active),30.7%,-69.6% (active),24.4%,–,-9.37% (active),-38% (active),10.7%,24%,-22.1% (active),-7.21% (active),17.3%,–,2.98% (active)
CN1CCN(c2nc(NCCCCNc3ccnc4cc(Cl)ccc34)c3ccccc3n2)CC1,82.8%,98.7%,84.9%,76.5%,54.8%,39.8%,49.3%,74.9%,-2.21% (active),75.7%,–,-53.5% (active),-5.35% (active),9.29% (active),64.9%,-73.7% (active),-32.4% (active),-75.9% (active),–,80%
CC[C@@H]1O[C@H](O[C@@H](c2cnc[nH]2)[C@H](NC(=O)c2nc([C@H](CC(N)=O)NC[C@@H](N)C(N)=O)nc(N)c2C)C(=O)N[C@H](C)[C@H](O)[C@H](C)C(=O)N[C@@H](C(=O)NCCc2nc(-c3nc(C(=O)NCCCCN=C(N)N)cs3)cs2)[C@@H](C)O)[C@H](O[C@@H]2O[C@H](CO)[C@H](O)[C@H](OC(N)=O)[C@@H]2O)[C@H](C)[C@@H]1C,20.9%,13%,105%,15.6%,11.4%,–,36.6%,25.4%,64.2%,49.4%,82%,45%,88.7%,–,23.1%,–,70.9%,39.2%,12.5%,–
NC(=NCCCOc1ccc(Cl)cc1)Nc1ccc(C(F)(F)F)cc1,33.4%,97.5%,34.9%,48.3%,20.9%,42.5%,–,53.4%,-67.1% (active),20.4%,–,-49.3% (active),10.1%,71.4%,46%,48.7%,11.7%,-47.8% (active),18.4%,43.9%
Nc1ccc(S(=O)(=O)O)c2ccc(N=Nc3ccc(N=Nc4ccc(S(=O)(=O)O)cc4)c4ccccc34)c(O)c12,98%,92.1%,94.7%,112%,102%,89.4%,99.8%,102%,105%,110%,106%,97.6%,94.7%,109%,101%,123%,109%,99.8%,–,114%
CCNc1ncnc2c1cnn2C1CCCO1 (configuration not stated),118%,94.2%,109%,99.4%,60.9%,111%,–,109%,105%,120%,–,110%,110%,105%,96.9%,105%,99.6%,104%,105%,101%
C=CC(=O)Nc1cccc(-c2nc(SC)nc(NCCN3CCOCC3)c2C#N)c1,92.5%,97.1%,94.2%,99.9%,76.1%,76%,101%,87.5%,114%,94.7%,87.7%,89.6%,87.9%,89.7%,83.8%,93.3%,94.1%,89.9%,–,106%
C#CC(F)(F)[C@]1(O)CC[C@H]2[C@@H]3CCC4=CC(=O)CCC4=C3[C@@H](c3ccc(C(C)=O)cc3)C[C@@]21C,38.5%,93.3%,96.7%,74.4%,-31.7% (active),-73% (active),73.4%,-41% (active),78.3%,86.4%,61.4%,-63.4% (active),60.6%,85.4%,36.3%,-81.9% (active),89.8%,96.6%,–,22.5%
N#Cc1c(-c2ccc(Cl)cc2)nc(N/N=C/c2cccc(Br)c2)nc1N1CCOCC1,98.3%,–,90.6%,90.9%,71.2%,91.1%,80.4%,61.8%,44%,59.3%,12.6%,133%,103%,56.2%,89.2%,78.8%,71.6%,62.4%,87%,91.5%
Cc1ccc2c(c1)C(=O)/C(=C/c1cccc(OCC(=O)c3ccc(Cl)cc3)c1)CS2,79%,–,72.9%,105%,61.5%,46.8%,103%,103%,111%,108%,29.2%,95.9%,61.9%,4.49% (active),108%,112%,120%,107%,98.8%,125%
CCOc1cc2ncc(C#N)c(Nc3ccc(OCc4cccc(F)c4)c(Cl)c3)c2cc1NC(=O)CCCCC1CCSS1 (configuration not stated),101%,–,90.8%,94.4%,78.9%,66.4%,73.6%,89.1%,103%,97.4%,80.3%,125%,96.2%,97.9%,95.7%,108%,81%,93.1%,98%,106%
CC(C)(O)c1cn(CCCCN2C(=O)C(=O)c3ccccc32)nn1,95.8%,–,108%,94.8%,102%,87.4%,99.7%,98.3%,112%,113%,94.3%,105%,99.7%,104%,99.7%,96.4%,103%,97.7%,102%,102%
Cc1cc2nc3[nH]c4ccccc4c3nc2cc1C,99.6%,96.1%,98.7%,94.2%,67.2%,94%,87.2%,79.3%,88%,79.4%,–,76.6%,64.4%,–,74.6%,70.7%,–,101%,–,102%
CC1=C(O)C(=O)C(C(C#N)(C#N)C(C#N)C#N)C1 (configuration not stated),92.4%,–,85.8%,108%,112%,85.8%,–,106%,105%,94.7%,–,113%,124%,110%,84.4%,104%,105%,101%,102%,101%
COc1ccc(Nc2nc(SC)nc(-c3cccc([N+](=O)[O-])c3)c2C#N)cc1,73.6%,–,65.8%,44.5%,61.3%,80.8%,31.4%,21.8%,81.5%,80.6%,93.6%,61.7%,45.1%,60%,71.6%,69%,89.5%,74.9%,–,69.3%
O=C1c2cccc3cccc(c23)C(=O)N1CCCCN1CCN(CCCCOc2ccc(-c3nc4ccc(N5CCOCC5)cc4[nH]3)cc2)CC1,79.2%,–,94.8%,98.3%,-29.5% (active),70.4%,39.6%,80.6%,93.9%,77.2%,57.1%,86.5%,91.6%,24.1%,68.6%,106%,96.6%,98.4%,75%,74.7%
COC(=O)c1ccc(Cn2cnc3c(N)ncnc32)cc1,103%,106%,106%,97%,92.1%,69.6%,104%,114%,109%,–,89.4%,–,87.7%,102%,114%,92.1%,116%,110%,–,109%
COc1ccc(-c2nc3ccc(-c4nc5ccc(N6CCN(c7ccccc7)CC6)cc5[nH]4)cc3[nH]2)cc1OC,-21.4% (active),–,-2.95% (active),27%,13.6%,-33% (active),-56.2% (active),-79.8% (active),-70.9% (active),-42.4% (active),-31.7% (active),-63.8% (active),-22% (active),-37.1% (active),11.4%,17.5%,-19.8% (active),1.2% (active),-6.7% (active),22.1%
COc1cc2c(cc1O)CC[C@@H]1[C@@H]2CC[C@]2(C)[C@@H](NCCN(C)C)CC[C@@H]12,-77.2% (active),–,-91.6% (active),-76.3% (active),-81.7% (active),-94.3% (active),-81.6% (active),-84.3% (active),-71% (active),-94.3% (active),–,-72.5% (active),-82.6% (active),-95.7% (active),-78.8% (active),-86.5% (active),-84.9% (active),-63.7% (active),-84.7% (active),-88.5% (active)
Cc1cc(C)nc(SC2=C(Nc3ccc(C)c(Cl)c3)C(=O)N(Cc3ccccc3)C2=O)n1,62.4% [30 µM],–,82% [30 µM],86.9% [30 µM],-4.65% [30 µM] (active),73.8% [30 µM],41.2% [30 µM],68.6% [30 µM],81.2% [30 µM],87.8% [30 µM],32.5% [30 µM],66.4% [30 µM],39.1% [30 µM],51.4% [30 µM],64.6% [30 µM],85.8% [30 µM],67.4% [30 µM],64% [30 µM],52.4% [30 µM],-3.52% [30 µM] (active)

# From PubChem BioAssay (NCI)
